Consider 1 compound from PubChem BioAssay AID2284174 (EPA ToxCast).

Inconclusive results are not listed. Active and inactive are the calls of the source. Rule for the calls: active = hit-call score of the fitted dose curve at least 0.9, where 1 is the maximum; inconclusive = response in the unintended direction; inactive = score below 0.9.

rat SKCa (Non-Selective), Kcnn1 (gene 54261), sequence (P70606 whole entry, looked up): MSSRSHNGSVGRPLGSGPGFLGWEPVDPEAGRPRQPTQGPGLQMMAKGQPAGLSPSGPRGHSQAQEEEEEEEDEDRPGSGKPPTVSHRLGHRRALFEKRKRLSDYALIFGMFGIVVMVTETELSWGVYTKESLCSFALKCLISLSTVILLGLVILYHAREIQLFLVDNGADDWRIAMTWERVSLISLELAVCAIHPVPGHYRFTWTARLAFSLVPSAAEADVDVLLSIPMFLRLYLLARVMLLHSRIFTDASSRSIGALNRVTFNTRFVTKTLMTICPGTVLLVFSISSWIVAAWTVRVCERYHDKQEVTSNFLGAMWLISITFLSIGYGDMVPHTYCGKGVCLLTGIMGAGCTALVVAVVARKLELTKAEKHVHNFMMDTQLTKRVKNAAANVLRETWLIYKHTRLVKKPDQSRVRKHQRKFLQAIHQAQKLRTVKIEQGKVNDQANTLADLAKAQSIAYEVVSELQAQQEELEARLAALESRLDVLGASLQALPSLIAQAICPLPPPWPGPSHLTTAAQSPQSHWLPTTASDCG

The test concerns the target rat SKCa (Non-Selective), Kcnn1 (gene 54261) (UniProt P70606). Put plainly: ERF_FR_IC_rKCNN1: Eurofins (ERF) Potassium Ion Channel [125I] Apamin Binding LeadHunter Assay for rat SKCa (Non-Selective). How it is done:
ERF_FR_IC_rKCNN1 is a biochemical, single-readout assay that uses extracted gene-proteins in a cell-free assay. Measurements were taken 1 hour after chemical dosing in a 96-well plate. See SKCa (Non-Selective) Rat Potassium Ion Channel [125I] Apamin Binding Assay, Cerep.ERF_FR_IC_rKCNN1 is an assay component calculated from the ERF_FR_IC_rKCNN1 assay. It is designed to measure radioligand binding using a type of binding reporter as detected by scintillation counting with radiometry technology.Data from the assay component ERF_FR_IC_rKCNN1 was analyzed at the assay endpoint, ERF_FR_IC_rKCNN1, in the positive analysis fitting direction relative to DMSO as the negative control and baseline of activity. Using a type of binding reporter, loss-of-signal activity can be used to understand changes in binding as they relate to gene Kcnn1. To generalize the intended target to other relatable targets, this assay endpoint is annotated to the ion channel intended target family, where the subfamily is voltage gated (Potassium).
This assay measures binding of [125I]apamin to small conductance calcium-activated potassium channel sites [SKCa]. […] Membranes are filtered and washed 3 times and the filters are counted to determine [125I]apamin specifically bound. […]
With `CCCCC[C@H](O)CC(=O)CCc1ccc(O)c(OC)c1`, the compound was classed as inactive.
